# Shown are actives, neighbours in structure and some others; about 18% of the full set was active somewhere.
# TDP1 block = TDP1 (human) enzyme inhibition. Q9NUW8. recombinant TDP1, AlphaScreen DNA substrate cleavage. Potency, µM (top dose mostly 130 µM), most hits filed as inhibitors. actives 0.28% (n = 350,000). AID 485290; further: nearly all actives have a fitted effect of over 40% in size
#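 Signal: AlphaScreen proximity between streptavidin donor and anti-FITC acceptor beads on intact substrate. Reaction: Tdp1 1 nM, substrate 15 nM final, 5 min RT after 15 min compound preincubation.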
# TDP1 cell CPT = growth inhibition of DT40 Tdp1-/-;hTDP1 cells with camptothecin (screen for TDP1 inhibitors); actives 12% (n = 420,000); Potency, µM (top dose mostly 46.2 µM), most hits filed as inhibitors; chicken DT40 Tdp1-/-;hTDP1 cells + 20 nM CPT, ATP luminescence, 48 h; further: nearly all actives have a fitted effect of over 55% in size
#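 Cell growth measured by CellTiter-Glo luminescence after a minimum 48 h, 37 C compound exposure with 20 nM CPT in Tdp1-knockout DT40 cells stably expressing hTDP1, seeded 400/well; qHTS titration format.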
# CtBP-E1A inh = CtBP/E1A binding inhibition; activity change, % (no concentration beside the values); AlphaScreen GST-E1A/His-CtBP binding, 1536-well; hits give low values; actives 0.49% (n = 340,000); in the data active means activity change below about -65%; inconclusive means mostly about -30% to -63%
#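 Homogeneous bead-based format: GST-tagged E1A captured on glutathione donor beads, His-tagged CtBP on nickel acceptor beads; compounds precede bead addition by 2 h at 37 °C.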
# TDP1 cell noCPT = qHTS for Inhibitors of human tyrosyl-DNA phosphodiesterase 1 (TDP1): qHTS in cells in absence of CPT; DT40 Tdp1-/- hTDP1 cells, no CPT, ATP luminescence, 48 h; Potency, µM (top dose mostly 46.2 µM), hits mostly inhibitors; actives 15% (n = 420,000); AID 686978, 2013; further: nearly all actives have a fitted effect of over 55% in size
#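 Luminescent ATP content (CellTiter-Glo) served as the growth readout. Knockout chicken DT40 cells expressing human TDP1 were exposed to compounds without camptothecin for a minimum 48 hr at 37 °C.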
# IL-1B inflam inh = inflammasome signaling inhibition, IL-1 beta readout. THP-1 LPS/ATP IL-1B secretion, AlphaLISA, 16 h; hits give low values. actives 4.7% (n = 360,000). activity change, % at 57.5 µM; in the data active means activity change below about -50%; inconclusive means mostly about -30% to -49%
#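 THP-1 cells pretreated 1 hr with compounds (up to 57.5 uM final), then stimulated with LPS (250 ng/mL final) plus ATP (1.25 mM final); secreted IL-1B measured by AlphaLISA after 16 hr, decreased signal indicating inhibition.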
# Six1-Eya2 blk = blocks human Six1 binding to Eya2; activity change, % (test concentration not listed); Q15475+O00167; actives 0.56% (n = 360,000); AID 651725; AlphaScreen GST-Six1/His-Eya2 binding, biochemical; hits give low values; in the data active means activity change below about -65%; inconclusive means mostly about -30% to -63%
#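 Compounds are tested against tagged Six1 and Eya2 proteins bridged by glutathione donor and nickel acceptor beads; after a one-hour incubation at 37 °C without light, AlphaScreen emission is recorded.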
# Hits are given with their value; n = inactive; u = inconclusive; x = no result shown; ! = not confirmed by another sample; [ ] = dose if it differs, or a comment. Unless noted, the call rests on the fitted dose curve; in most records, active means well fitted curve in the direction sought with a large enough effect; inconclusive means small, poorly fitted or top-dose-only effect, or another doubt; inactive means no such curve, though single readings can be large; an effect the other way counts as inactive or inconclusive.
SMILES,TDP1 block,TDP1 cell CPT,CtBP-E1A inh,TDP1 cell noCPT,IL-1B inflam inh,Six1-Eya2 blk
Cc1ccc(-n2ncc(C(=O)Nc3ccc4c(c3)OCO4)c2C2CCN(C(=O)OC(C)(C)C)CC2)cc1,n,21µM,x,21µM,x,x
Cc1cc(C)c2nc(NNC(=O)c3ccc(S(=O)(=O)N4CC(C)CC(C)C4)cc3)sc2c1 (centres undefined),n,5.8µM,n,5.8µM,n,n
CN(C(=O)c1cccc(NC(=O)Cc2ccc(NC(=O)C3CCCN(C(=O)c4ccccc4)C3)cc2)c1)C1CCC1 (centres undefined),x,u,n,u,n,n
Cc1cc(=O)c2n(Cc3ccc(Cl)cc3)nc[n+]2[nH]1,n,n,n,n,n,n
CN(C)CCN(C(=O)c1ccc(S(=O)(=O)N2CCc3ccccc32)cc1)c1nc2ccc(F)cc2s1,n,u,n,n,n,n
COCCNC(=O)c1cccc(OC2CCN(Cc3ccc(C(C)C)cc3)CC2)c1,x,u,n,u,-69.2,n
CCOc1nc2cccc(C(=O)OC(C)OC(=O)OC3CCCCC3)c2n1Cc1ccc(-c2ccccc2-c2nn[nH]n2)cc1 (centres undefined),n,u,x,23.1µM,x,x
COc1cc(NC(=O)c2cnc(N)o2)cc(C(=O)Nc2cccc(C(F)(F)F)c2)c1,n,20.6µM!,n,13µM!,n,n
NNC(=O)c1ccc(COc2cccc3cccnc23)cc1,n,n,n,n,n,n
COc1ccc(-c2coc3c(C(=O)NCc4ccc(F)c(F)c4)cccc23)c(C)c1,x,u,n,15µM,u,n
O=C(O)c1ccc(Nc2ncnc3scc(-c4ccccc4)c23)cc1,n,2.59µM,n,4.11µM,n,n
CC(C)CNC(=O)c1cccc2c(-c3ccc(F)c(F)c3)coc12,x,u,n,u,n,n
O=C(NCCCN1CCN(c2ccc(F)cc2)CC1)Nc1ccccc1Cl,n,21µM,x,u,x,x
CC(=O)c1cc(Cl)ccc1OC(=O)c1ccco1,n,n,n,n,n,n
O=C(COC(=O)Cc1ccc(F)cc1)Nc1ccc(Cl)cn1,n,n,x,n,n,n
CCOC(=O)c1c(C)n(C)c2cc(Br)c(C(=O)OC)cc12,n,n,n,u,n,n
CCCCN(CCC#N)c1ccc(/C=C/c2ccnc3ccccc23)cc1,x,10µM,x,10µM,x,x
S=C([S-])NCCNC(=S)[S-].[Zn+2],14µM,x,x,x,x,x
O=C(COc1ccc(Br)cc1CNC1CCCCC1)NCCc1ccccc1,n,18µM,n,16µM,-97,n
COc1ccc(NC(=O)COc2cc(C)cc(C)c2)cc1S(=O)(=O)N1CCCCC1,n[0.505 µM],7.3µM,n,8.2µM,n,n
O=S(=O)(N[C@@H]1CC[C@H](CCNS(=O)(=O)c2ccccc2Cl)O[C@@H]1CO)c1ccccc1,x,n,n,n,n,n
CCCCCCNc1ccc(/C=C/c2ccnc3ccccc23)cc1,x,16µM,x,13µM,x,x
Cc1ccc(NC(=O)CCc2nnc3n(C)c(=O)c4sccc4n23)cc1C,n,n,x,n,x,x
CC(C)C(=O)N1CCN(c2c(Cl)cccc2[N+](=O)[O-])CC1,n,n,n,u,n,n
COc1cc(NC(=O)CSc2nc(C)cc(C)n2)cc(OC)c1OC,n,u,n,u,n,n
SMILES,TDP1 block,TDP1 cell CPT,CtBP-E1A inh,TDP1 cell noCPT,IL-1B inflam inh,Six1-Eya2 blk
Fc1cccc(Nc2ncnc3c2cnn3-c2ccccc2)c1,x,u,n,16µM,n,n
COC(=O)CSc1nnc(-c2ccc(S(=O)(=O)N3CCCC3)cc2)o1,x,n,n,n,-52,n
COc1ccc(C(O)c2nc(-c3ccc4ccccc4c3)cs2)cc1 (centres undefined),x,u,n,16µM,n,n
CC1(C)CC(=O)C(C=NCCN2CCNCC2)=C(O)C1,n,n,n,u,n,n
OC1CCC(Nc2ccn3nc(-c4cccc(Cl)c4)cc3n2)CC1 (centres undefined),x,u,n,u,n,n
O=C(Nc1cccnc1Cl)C1CCCN(c2ncnc3c2nc2n3CCCCC2)C1 (centres undefined),n,u,n,u,n,n
